GC-B act – GC-B (human) receptor activation; HEK293-GC-B cells, CNP EC30, cGMP TR-FRET; 0% at EC30 CNP, 100% saturating CNP; activation, % at 10 µM; 370,000 tested, 0.11% active;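 active means activation at 10 µM reaching about 35% in either raw or pattern-adjusted values, limit read from the data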
HSF1 inhib – HSF1 inhibition; 300,000 tested, 0.77% active; activity change, negative = inhibition, % at 7.5 µM (by protocol); NIH3T3-HGL HSE-luciferase, MG132-induced, luminescence 8 h; hits give low values; AID 2098;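 active means more than half of replicate wells show activity change below -50%, luminescence cut by over half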;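 further: luciferase reports HSF-1 transcriptional activity via heat shock element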
HSF1 activator – increases HSF-1 driven luciferase reporter signal. NIH3T3-HGL HSF-1 luciferase reporter, MG132, 8 h; 100% = twice DMSO control signal. activation, % at 9 µM. 300,000 tested, 1.7% active. AID 504408;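 active means mean replicate activation of at least 50% with a set share of replicates each reaching 50%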
aDG glyco up – increases alpha dystroglycan glycosylation; Pro5-aDG cells, alpha-DG glycosylation AlphaScreen (IIH6); 0% Pro5, 100% B10-LARGE cell signal; activation, % at 10 µM; 360,000 tested, 0.22% active; AID 624168;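 active means activation of at least 8% versus controls, or a plate z-score of at least 8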;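 further: Pro5 are CHO cells carrying HIG-tagged alpha-DG that lacks glycosylation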
Dyrk1A ADPGlo – blocks rat Dyrk1A kinase activity; Q63470; ADP-Glo luminescence, NFATc1 peptide; inhibition, % at 12.5 µM; 310,000 tested, 0.43% active; AID 504441; in the data active means inhibition above about 50%
NPR1 activator – GC-A (human) enzyme activation; 370,000 tested, 0.14% active; HEK293 GC-A cells, cGMP TR-FRET, EC30 ANP; 0% at EC30 ANP, 100% saturating ANP; AID 1671463; activation, % at 10 µM; in the data active means activation above about 40%
Numbers stand for hits; - = inactive; . = not tested or not shown. Hits are enriched below; roughly 2.5% of the tested compounds scored in any of these assays.

SMILES	GC-B act	HSF1 inhib	HSF1 activator	aDG glyco up	Dyrk1A ADPGlo	NPR1 activator
COc1ccc(S(=O)(=O)N2CCN(CCC(=O)Nc3ccccc3F)CC2)cc1	-	-	-	-	-	-
COc1ccc(/C=C(/NC(=O)c2ccccc2)C(=O)N/N=C/c2sccc2C)cc1	-	-	-	-	-	-
CCN(CC)CCNc1nc2ccccc2n1C	-	-	56.6	-	-	-
OC(C#CCCN1CCCCC1)(c1ccccc1)C1CCCCC1 (stereo unspecified)	-	-	-	-	-	-
CCOC(=O)c1ccc(NC(=O)NS(=O)(=O)c2ccc(C)cc2)cc1	-	-58	-	-	-	-
COc1cc(/C=C(\C#N)c2nc3ccccc3[nH]2)cc(OC)c1O	-	-	-	-	-	-
O=C(CN1C(=O)C2C3C=CC(C3)C2C1=O)OCC(=O)c1ccc(Br)cc1 (stereo unspecified)	-	-60	-	-	-	-
COc1ccc(CNC(C)CCc2ccccc2)cc1 (stereo unspecified)	-	-67	-	-	-	-
NC(=O)CSC1=N/C(=C\c2ccco2)C(=O)N1c1ccc(OC(F)F)cc1	-	-	72	-	-	-
COc1ccc(NC(=O)COc2ccc(-c3nn(C)c(=O)c4ccccc34)cc2)cc1	-	-83	-	-	-	-
O=S(=O)(/C(=C/c1ccc(C(F)(F)F)cc1)c1nc2ccccc2[nH]1)c1ccccc1	-	-	180	-	-	-
CCCCNS(=O)(=O)c1cc(-c2nn(C)c(=O)c3ccccc23)ccc1C	-	-	-	-	-	-
N/C(=N\OC(=O)CCC(=O)O)c1ncc(C(F)(F)F)cc1Cl	-	-	-	-	-	-
CCCCCCOC(=O)C1=C(C)NC(=O)NC1c1ccc(O)cc1 (stereo unspecified)	-	-	-	-	-	-
CC(=O)NCCc1nc2ccccc2n1CCCCOc1ccccc1	-	-	53.7	-	-	-
Cc1cc(Cl)cc2c1NC(=O)[C@]21[C@@H]2C(=O)N(Cc3ccccc3)C(=O)[C@@H]2[C@@H]2CCCN21	-	-	-	-	-	-
O=C(CCC(=O)OCC(=O)c1ccc(C(F)(F)F)cc1)OCC(=O)c1ccc(C(F)(F)F)cc1	-	-	-	-	.	-
COc1cc(C(Nc2ccccn2)c2ccc3ccc(C)nc3c2O)cc(OC)c1O (stereo unspecified)	.	-	183	-	-	.
Cc1ccc(C)c(S(=O)(=O)N2CCCCC2CCNC(=O)C(=O)NCCc2ccco2)c1 (stereo unspecified)	-	-	54	-	-	-
CCC1CCCCN1CCCNC(=O)CSc1nc2nc(C)c(Cc3ccccc3Cl)c(C)n2n1 (stereo unspecified)	-	-	-	-	-	-
C[C@]12CC[C@@H]3c4ccc(O[C@@H]5O[C@H](C(=O)O)[C@@H](O)[C@H](O)[C@H]5O)cc4CC[C@H]3[C@@H]1C[C@@H](O)[C@@H]2O	-	-54	-	-	-	-
CCCC[n+]1ccn(C2=C([O-])c3ccccc3C(=O)/C2=N\S(=O)(=O)c2ccc(Cl)cc2)c1	-	-	-	-	.	-
NC(=O)c1ccc[n+](CC(=O)OCCC23CC4CC(CC(C4)C2)C3)c1	-	-70.0	-	-	-	-
O=C(NC1CCCN(c2ccc(C(F)(F)F)cn2)C1)c1cc(Cl)ccc1F (stereo unspecified)	-	-	-	-	-	-
O=C(Nc1ccc(S(=O)(=O)NCc2ccccc2)cc1)Nc1ccc2c(c1)OCO2	-	-	-	-	-	-
SMILES	GC-B act	HSF1 inhib	HSF1 activator	aDG glyco up	Dyrk1A ADPGlo	NPR1 activator
Cc1nn(C)c(C)c1-c1c(C#N)c(N)nc2c1CCCCCC2	-	-	-	-	-	-
CCCC(=O)Nc1nc2c(C)c(Cl)ccc2s1	-	-	-	-	-	43
Cc1ccc(C)c(NS(=O)(=O)c2c(C)nc3sccn3c2=O)c1	-	-	-	-	-	-
CC(C)CCn1c(N)c(S(=O)(=O)c2cccs2)c2nc3ccccc3nc21	-	-	104	-	-	-
CC(C)CC(NS(=O)(=O)c1ccccc1)C(=O)O (stereo unspecified)	-	-	-	-	-	-
CCOC(=O)c1c(-c2ccccc2)cn2ccccc12	-	-	-	-	-	-
COC(=O)c1sccc1NC(=O)Nc1cc(C)ccc1OC	-	-	-	-	-	-
CC1CCCC(C)N1CC(O)COCC1COc2ccccc2O1 (stereo unspecified)	-	-	-	-	-	-
COc1ccccc1CCC(=O)OCC(=O)Nc1cccc(S(=O)(=O)N2CCCCC2)c1	-	-	-	-	-	-
COc1cccc(C2CC(c3c(-c4ccccc4)c4cc(Cl)ccc4[nH]c3=O)=NN2S(C)(=O)=O)c1OC (stereo unspecified)	-	-	-	-	-	-
N#C/C(=C/c1ccc(N2CCCCCC2)o1)c1ccc(F)cc1	.	-	114	-	-	.
CCN1CCN(C(=O)CCCCCn2c(=O)[nH]c3cc(C(=O)OC)ccc3c2=O)CC1	-	-	-	-	-	-
CCOC(=O)C(NS(=O)(=O)c1ccc(Br)cc1)C(C)C (stereo unspecified)	-	-	55	-	-	-
O=C(CCl)Nc1ccc(N=Nc2ccccc2)cc1	-	-	68	-	-	-
COc1ccccc1-n1c(SCC(=O)Nc2cccc(S(N)(=O)=O)c2)nc2ccccc2c1=O	-	-	-	-	-	-
CCOc1ccccc1C(=O)Nc1ccc(C(=O)c2ccccc2)cc1	-	-	-	-	-	-
Cc1[nH]n(-c2ccccc2)c(=O)c1C(C[N+](=O)[O-])c1ccc(Br)cc1 (stereo unspecified)	-	-	210	-	-	-
Cc1cc(S(=O)(=O)N2CCN=C2c2ccccc2)c(C)cc1Cl	-	-62.6	-	-	-	-
Cc1cc(Cl)ccc1C(=O)C1CCCN(C(=O)CCn2cnnn2)C1 (stereo unspecified)	-	-	-	-	-	-
C=CCc1ccc(OCc2ccc(C(=O)OC)o2)c(OC)c1	-	-	59	-	-	-
CN(c1ccccc1)c1ncccn1	-	-88.6	-	-	.	-
CCn1cnc2c1c(=O)n(Cc1cccc([N+](=O)[O-])c1)c(=O)n2Cc1ccccc1	41	-	-	-	-	-
O=C(/C=C/c1cccc([N+](=O)[O-])c1)n1cnc2ccccc21	-	-	231.2	-	-	-
O=C(CCc1nnc(CCCCc2ccccc2)o1)NCCN1CCCCC1=O	-	-	57.9	-	-	-
C#CCN(C[C@H]1[C@H](OC(=O)NC2CC2)[C@H](OC(=O)NC2CC2)C[C@H]2C(=O)N(c3ccccc3)C(=O)[C@@H]12)S(=O)(=O)c1ccc(C)cc1	-	.	.	-	.	-
CC(=O)Nc1cc(C(C)(C)C)c(O)c(C(C)(C)C)c1	-	-	-	-	-	-
CCOC(=O)c1c(N)sc(C(=O)Nc2ccccc2F)c1C	-	-	95	-	-	-
Cc1cccc(Nc2ncccc2C(=O)O)c1C	-	-58.4	-	-	-	-
C=CCn1c(C)cc(/C([O-])=C(/C(=S)Nc2ccc(OC(F)F)cc2)[n+]2ccc(N(C)C)cc2)c1C	-	-	-	-	-	-
O=C(Nc1nc(-c2cccs2)c(-c2cccs2)s1)C1(c2ccccc2)CC1	-	-	-	-	-	-
